This passage reports PBM binding z-score results from the supplement of paper PMC6555819.

The subject of this assay is VDR:RXRa (NR concentration 270 nM, RXRa partner concentration 90 nM). Description: PBM binding z-score (relative to random genomic background probes); higher = stronger binding; sequences stand for … in GC…GCGATTGACAGCGTAGAATGAAGG
The protocol:
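Protein-binding microarray (Agilent 4x180K custom design, double-stranded 60-nt probes: 5' GC cap, 34-nt variable region, 24-nt constant primer region; full probe sequence given). Purified or IVT nuclear receptor:RXRα heterodimers (3:1 NR:RXRα, mostly 270:90 nM) or homodimers were incubated for 1 h in PBS with 2% milk and no ligand, then detected with Alexa488 antibodies. Fluorescence from o1-orientation probes (~5 replicates averaged) was converted to z-scores against 500 random hg19 background probes. Variable regions are seed direct-repeat (DR0–DR5) sites, all their single-nucleotide variants and half-site ablations.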
For the sequence ACTAACGGGTCAACGAGGTTATAGCACGCGTATA, the PBM binding z-score turned out to be 7.41. Under CGTCCAAGGTGAGCAGGTCAGTGAAAGCGACGTG stands 0.0617. Next, GCTAGTTGGTCAGTAAAAGGTCACACATCGGTCG: 3.96; CCTCGGACGACAACAGGAGGTCAGAGCTGCCAGA: 1.52; CGAACTAGGTCAGAACAGAACAGTGAAGGATGAT: -0.0419. Next, AGAACGAGGGCACGCTGAGTTGATAGAAGAGTAG: 2.26. Sequence ATATGTAGGTTAGCTGGGTTCATTCAGACTAGGC had a PBM binding z-score of 6.4. Next, ACTCGGAGGACAAAGGTCAGAGCAACGCCAGTGA: 3.39; GGAACGTGGGCAAAGTTGATAGCATCTGTCGACG: -0.399; CGTCCAAGGCCAGAGAGGTCAGTGAATGCCGAGT: 4.04. In turn, TAGCCTAGGTCAGAACGGGCCAGTATACGCTATA returned a PBM binding z-score of 0.299. Under ATATGTAGGTTATCGCGTCATTCAGTTTGCGCAT stands 0.798. Regarding CCAGACAGGTGGAAGGTAACTCAGTCTGGTACGC, the PBM binding z-score is -0.365.

Turning to CGTTCAAGGTCAAGGTCAGTGAAAGAGACTCGAA, the PBM binding z-score is 5.

The sequence TCTTGTAGATCAACTGGAGGTTAAGAAAGATCGA yielded a PBM binding z-score of 0.589. For CCTAGTTGGTAAGGAGGTCACACACCGGATATGA, the PBM binding z-score was determined as 3.53.

As for TCTATTAGTTTATTAGGGCAACCGAAACAGCGGA, the PBM binding z-score worked out at 1.03.

In turn, CCAGACAGGTGAAAGGGAACTCAGTCTGGTACGC returned a PBM binding z-score of -0.152.

The sequence AGTCAAAGTTCATCTAGGTACCGTAAGATATGCT had a PBM binding z-score of 4.98. The sequence CCTATTAGTTGACCATTAGGGCAACCGAAGCTCG showed a PBM binding z-score of 0.563. In turn, CTAGACAGGTGAGAAGGTAACTCAGCCTCGATTA had a PBM binding z-score of -0.342. Under ACTTATGGGTCAACGAGGTTATAGCACGCGTATA stands 7.43. Under CAAACGAGGGCATGAGTTGATAGCAAATGCCGAT stands 1.58; under AGTCACAGTTCATCTAGGTAACGTAAGATATGCT, 3.05. Next, AGAACGAGGGCACGCTTAGTTGATAGCAGAGTAG: 1.19; CCTTACGGGTCACTGACAGGTTATAGTATTTGGA: 3.85. In turn, CCTACTGTGCCAAAGGTCATTGATTCCAATGCTC gave a PBM binding z-score of 5.13.

Take GCTAGCAGGCCATTTTGGTCACTCAATGACGGGC: the PBM binding z-score was -0.816.

CAAACTAGGTCAAAGGTCATAGTCGAGCCAACCA showed a PBM binding z-score of 6.71.

For CAAACTAGGTGACGAAAGGTCAAAGTCGAATGAC, the PBM binding z-score worked out at 5.16. Under ATACCAAGGTGATCGTGAGGTCGTTTATACTAAC stands 3.6; under ACTATTAGTTAAGACGAGGGCAACCGATAGGTTG, 0.464; under CCTTACTGGTCAAGGTTATAGCACGGGTGGTACG, 0.737. Sequence CAGCCTAGGTCTGGGCCAGTATAGGAGGAACGTT registered a PBM binding z-score of -0.828. For GGAACGAGGGCAATTTGATAGCAGAGTTTGATGG, the PBM binding z-score amounted to 0.368.

Consider TTACCAAGGTGGAGGTCGTTGATCCCTCTGTAGA, for which the PBM binding z-score was 1.65. Next, CCTATTAGTTGACCATAAGGGCACCCGAAGCTCG: 1.09.

The sequence CAAACTAGGTCAAAGGTCTAAGTCGAGCCAACCA had a PBM binding z-score of 2.98. AGAATGAGGGCAATGAGTTGATAGCACGGGTGGC came in with a PBM binding z-score of 4.98.

The sequence TCTAGCAGGCCAAAGGGTCACTCAAGAGGTACGG had a PBM binding z-score of 3.12.
